{"source": "the supplement of paper PMC4683952", "note": "Where a name gives a salt, the structure may show the parent alone. Hit rate of the full screen: of about 1,200 compounds, about 50 (4%) showed activity. No stated cut-off is given here; in the data, all actives reach 1.3 or more but so do some inactives. The list comes from a sample in which actives are over-represented; it also holds similar structures and randomly drawn compounds.", "data": [{"tested_on": "Lgr5 (MarsCy1-Lgr5-EGFP, U2OS)", "test": "cell-surface Lgr5 expression (SCi1 fluorescence, background-subtracted) relative to WT DMSO (fold of DMSO control); higher = more Lgr5 at the plasma membrane, active = hit call of the paper", "conditions": "U2OS MarsCy1-Lgr5-EGFP stable; treatment time: overnight; 16 µM; library: Johns Hopkins Clinical Compound Library", "values": [{"smiles": "C=CC(N)CCC(=O)O", "note": "(stereo not drawn) [Vigabatrin]", "cell-surface Lgr5 expression": "1.52 (active)"}, {"smiles": "NC(CCC(=O)O)C(=O)O", "note": "(racemic) [DL-Glutamic acid monohydrate]", "cell-surface Lgr5 expression": "0.692 (inactive)"}, {"smiles": "NC(=O)N[C@@H](CCC(=O)O)C(=O)O", "note": "[Carglumic acid (N-Carbamyl-L-Glutamic Acid)]", "cell-surface Lgr5 expression": "1.08 (inactive)"}, {"smiles": "OCc1ccccc1O[C@@H]1O[C@H](CO)[C@@H](O)[C@H](O)[C@H]1O", "note": "[Salicin]", "cell-surface Lgr5 expression": "1.17 (inactive)"}, {"smiles": "CC(C)COCC(CN(Cc1ccccc1)c1ccccc1)N1CCCC1", "note": "(stereo not drawn) [Bepridil]", "cell-surface Lgr5 expression": "1.31 (active)"}, {"smiles": "c1ccc(CN(CC2=NCCN2)c2ccccc2)cc1", "note": "[Antazoline]", "cell-surface Lgr5 expression": "1.21 (inactive)"}, {"smiles": "c1ccc(CN(CC2=NCCN2)c2ccccc2)cc1", "note": "[Antazoline phosphate salt]", "cell-surface Lgr5 expression": "1.28 (inactive)"}, {"smiles": "Nc1c(Br)cc(Br)cc1CN[C@H]1CC[C@H](O)CC1", "note": "[Ambroxol hydrochloride]", "cell-surface Lgr5 expression": "1.54 (active)"}, {"smiles": "O=C1OC(c2ccc(O)cc2)(c2ccc(O[C@@H]3O[C@H](C(=O)O)[C@@H](O)[C@H](O)[C@H]3O)cc2)c2ccccc21", "note": "(stereo partly drawn) [Phenolphthalein beta-D-glucuronide sodium salt]", "cell-surface Lgr5 expression": "1 (inactive)"}, {"smiles": "NCCC[C@H](N)C(=O)O", "note": "[L-Ornithine]", "cell-surface Lgr5 expression": "0.718 (inactive)"}, {"smiles": "[K+].[OH-]", "note": "[Potassium hydroxide]", "cell-surface Lgr5 expression": "1.11 (inactive)"}, {"smiles": "C=CCSCC1Nc2cc(Cl)c(S(N)(=O)=O)cc2S(=O)(=O)N1", "note": "(stereo not drawn) [Althiazide]", "cell-surface Lgr5 expression": "1.27 (inactive)"}, {"smiles": "CN1C(CCl)Nc2cc(Cl)c(S(N)(=O)=O)cc2S1(=O)=O", "note": "(stereo not drawn) [Methyclothiazide]", "cell-surface Lgr5 expression": "0.905 (inactive)"}, {"smiles": "NS(=O)(=O)c1cc2c(cc1Cl)NC(C(Cl)Cl)NS2(=O)=O", "note": "(stereo not drawn) [Trichlormethiazide]", "cell-surface Lgr5 expression": "1.44 (active)"}, {"smiles": "CNC[C@H](O)c1cccc(O)c1", "note": "[L-Phenylephrine hydrochloride]", "cell-surface Lgr5 expression": "0.598 (inactive)"}, {"smiles": "CC(C)(C)NCC(O)c1ccc(O)c(CO)c1", "note": "(stereo not drawn) [Albuterol (Salbutamol)]", "cell-surface Lgr5 expression": "1.22 (inactive)"}, {"smiles": "CNCC(O)c1ccc(OC(=O)C(C)(C)C)c(OC(=O)C(C)(C)C)c1", "note": "(stereo not drawn) [Dipivefrin HCl]", "cell-surface Lgr5 expression": "1.42 (active)"}, {"smiles": "CCC(C)C(C(=O)OCC[N+](C)(CC)CC)c1ccccc1", "note": "(stereo not drawn) [Valethamate bromide]", "cell-surface Lgr5 expression": "1.1 (inactive)"}, {"smiles": "CCN(CC)C(=S)S", "note": "[Ditiocarb (Diethyldithiocarbamic acid sodium, thiocarb)]", "cell-surface Lgr5 expression": "1.05 (inactive)"}, {"smiles": "CCN(CC)CCCC(C)Nc1ccnc2cc(Cl)ccc12", "note": "(stereo not drawn) [Chloroquine diphosphate salt]", "cell-surface Lgr5 expression": "1.53 (inactive)"}, {"smiles": "CCN(CC)Cc1cc(Nc2ccnc3cc(Cl)ccc23)ccc1O", "note": "[Amodiaquin]", "cell-surface Lgr5 expression": "1.47 (inactive)"}, {"smiles": "O=C(OCC(O)CO)c1ccccc1Nc1ccnc2cc(Cl)ccc12", "note": "(stereo not drawn) [Glafenine]", "cell-surface Lgr5 expression": "1.63 (active)"}, {"smiles": "CN(CCO)CC(O)Cn1cnc2c1c(=O)n(C)c(=O)n2C", "note": "(stereo not drawn) [Xanthinol niacinate (Xanthinol Nicotinate)]", "cell-surface Lgr5 expression": "1.05 (inactive)"}, {"smiles": "O=Cc1cc(Br)cc(Br)c1O", "note": "[3,5-Dibromosalicylaldehyde]", "cell-surface Lgr5 expression": "1.17 (inactive)"}, {"smiles": "CNCCCC12CCC(c3ccccc31)c1ccccc12", "note": "[Maprotiline]", "cell-surface Lgr5 expression": "1.32 (active)"}, {"smiles": "CNCCCN1c2ccccc2CCc2ccccc21", "note": "[Desipramine]", "cell-surface Lgr5 expression": "1 (inactive)"}, {"smiles": "CNCCCC1c2ccccc2C=Cc2ccccc21", "note": "[Protriptyline]", "cell-surface Lgr5 expression": "0.38 (inactive)"}, {"smiles": "COc1cc(C2Oc3cc([C@H]4Oc5cc(O)cc(O)c5C(=O)[C@@H]4O)ccc3OC2CO)ccc1O", "note": "(stereo partly drawn) [Silibinin]", "cell-surface Lgr5 expression": "1.08 (inactive)"}, {"smiles": "COc1cc(C2Oc3cc([C@H]4Oc5cc(O)cc(O)c5C(=O)[C@@H]4O)ccc3OC2CO)ccc1O", "note": "(stereo partly drawn) [Silibinin (Silybin)]", "cell-surface Lgr5 expression": "1.23 (inactive)"}, {"smiles": "Oc1c(Cl)cc(Cl)c2cccnc12", "note": "[Chloroxine (5,7-Dichloro-8-hydroxyquinoline)]", "cell-surface Lgr5 expression": "0.97 (inactive)"}, {"smiles": "Cc1c(N(C)C)c(=O)n(-c2ccccc2)n1C", "note": "[Aminopyrine (4-Dimethylamino-antipyrine)]", "cell-surface Lgr5 expression": "1.14 (inactive)"}, {"smiles": "Cc1c(N(C)C)c(=O)n(-c2ccccc2)n1C", "note": "[Aminopyrine (4 Dimethylamino antipyrene)]", "cell-surface Lgr5 expression": "0.932 (inactive)"}, {"smiles": "Cc1cc(OS(=O)(=O)O)c2ccccc2c1OS(=O)(=O)O", "note": "[Menadiol disulfate disodium salt trihydrate]", "cell-surface Lgr5 expression": "0.856 (inactive)"}, {"smiles": "O=C(O)c1cc(S(=O)(=O)O)ccc1O", "note": "[Sulfosalicylic acid (5-Sulfosalicylic acid dihydrate)]", "cell-surface Lgr5 expression": "1.11 (inactive)"}, {"smiles": "CCC(NC(C)C)C(O)c1ccc(O)c(O)c1", "note": "(stereo not drawn) [Isoetharine mesylate]", "cell-surface Lgr5 expression": "1.19 (inactive)"}, {"smiles": "CNC[C@H](O)c1ccc(O)c(O)c1", "note": "[Epinephrine]", "cell-surface Lgr5 expression": "1.57 (inactive)"}, {"smiles": "NC[C@H](O)c1ccc(O)c(O)c1", "note": "[Norepinephrine]", "cell-surface Lgr5 expression": "1.26 (inactive)"}, {"smiles": "NC[C@H](O)c1ccc(O)c(O)c1", "note": "[Arterenol (Norepinephrine)]", "cell-surface Lgr5 expression": "1.3 (active)"}, {"smiles": "Cc1ncc(CO)c(CN)c1O", "note": "[Pyridoxamine dihydrochloride]", "cell-surface Lgr5 expression": "0.999 (inactive)"}, {"smiles": "Cc1ncc(CO)c(CN)c1O", "note": "[Pyridoxamine, Dihydrochloride]", "cell-surface Lgr5 expression": "1.02 (inactive)"}, {"smiles": "CCCCc1nc(Cl)c(CO)n1Cc1ccc(-c2ccccc2-c2nnn[nH]2)cc1", "note": "[Losartan]", "cell-surface Lgr5 expression": "0.915 (inactive)"}, {"smiles": "C[C@@H]1[C@H](O)[C@@H](C)/C=C/C=C/C=C/C=C/C=C/C=C/C=C/[C@H](O[C@@H]2O[C@H](C)[C@@H](O)[C@H](N)[C@@H]2O)C[C@@H]2O[C@](O)(C[C@@H](O)C[C@@H](O)[C@H](O)CC[C@@H](O)C[C@@H](O)CC(=O)O[C@H]1C)C[C@H](O)[C@H]2C(=O)O", "note": "[Amphotericin B]", "cell-surface Lgr5 expression": "0.802 (inactive)"}, {"smiles": "C[C@@H]1CCC[C@H](C)N1NC(=O)c1ccc(Cl)c(S(N)(=O)=O)c1", "note": "[Clopamide]", "cell-surface Lgr5 expression": "1.3 (inactive)"}, {"smiles": "CC(=O)OCC(=O)[C@@]12OC(C)(C)O[C@@H]1C[C@H]1[C@@H]3C[C@H](F)C4=CC(=O)C=C[C@]4(C)[C@@]3(F)[C@@H](O)C[C@@]12C", "note": "[Fluocinolone acetonide 21-acetate]", "cell-surface Lgr5 expression": "1.6 (active)"}, {"smiles": "CC(=O)O[C@]1(C(C)=O)CC[C@H]2[C@@H]3C[C@H](C)C4=CC(=O)CC[C@]4(C)[C@H]3CC[C@@]21C", "note": "[Medroxyprogesterone acetate]", "cell-surface Lgr5 expression": "1.2 (inactive)"}, {"smiles": "CC(=O)O[C@]1(C(C)=O)CC[C@H]2[C@@H]3C[C@H](C)C4=CC(=O)C=C[C@]4(C)[C@@]3(F)[C@@H](O)C[C@@]21C", "note": "[Fluorometholone acetate]", "cell-surface Lgr5 expression": "1.31 (active)"}, {"smiles": "CCCC(=O)O[C@]1(C(=O)COC(C)=O)CC[C@H]2[C@@H]3C[C@H](F)C4=CC(=O)C=C[C@]4(C)[C@@]3(F)[C@@H](O)C[C@@]21C", "cell-surface Lgr5 expression": "1.57 (active)"}, {"smiles": "CCCC(=O)O[C@]1(C(=O)CCl)[C@H](C)C[C@@H]2[C@@H]3CCC4=CC(=O)C=C[C@]4(C)[C@]3(F)C(=O)C[C@@]21C", "note": "[Clobetasone butyrate]", "cell-surface Lgr5 expression": "1 (inactive)"}, {"smiles": "CC(=O)OCC(=O)[C@@]12OC(C)(C)O[C@@H]1C[C@H]1[C@@H]3CCC4=CC(=O)C=C[C@]4(C)[C@@]3(F)[C@@H](O)C[C@@]12C", "note": "[Triamcinolone acetonide acetate]", "cell-surface Lgr5 expression": "1.26 (inactive)"}, {"smiles": "CC(=O)OCC(=O)[C@@]1(OC(C)=O)[C@@H](C)C[C@H]2[C@@H]3C[C@H](F)C4=CC(=O)C=C[C@]4(C)[C@@]3(F)[C@@H](O)C[C@@]21C", "note": "[Diflorasone diacetate]", "cell-surface Lgr5 expression": "1.67 (active)"}, {"smiles": "CC(=O)O[C@]1(C(C)=O)CC[C@H]2[C@@H]3C=C(Cl)C4=CC(=O)[C@@H]5C[C@@H]5[C@]4(C)[C@H]3CC[C@@]21C", "note": "[Cyproterone acetate]", "cell-surface Lgr5 expression": "1.25 (inactive)"}, {"smiles": "COc1cccc2c1C(=O)c1c(O)c3c(c(O)c1C2=O)C[C@@](O)(C(=O)CO)C[C@@H]3O[C@H]1C[C@H](N)[C@@H](O)[C@H](C)O1", "note": "[Epirubicin]", "cell-surface Lgr5 expression": "1.31 (inactive)"}, {"smiles": "O=S(=O)([O-])[O-].[Cu+2]", "note": "[Copper (II) sulfate]", "cell-surface Lgr5 expression": "1.27 (inactive)"}, {"smiles": "CCN1C(=CC=Cc2ccc3ccccc3[n+]2CC)C=Cc2ccccc21", "note": "[Quinaldine blue (Pinacyanol chloride)]", "cell-surface Lgr5 expression": "1.53 (inactive)"}, {"smiles": "CCCCNc1ccc(C(=O)OCCOCCOCCOCCOCCOCCOCCOCCOCCOC)cc1", "note": "[Benzonatate]", "cell-surface Lgr5 expression": "1.08 (inactive)"}, {"smiles": "O=C(O)c1ccc[n+]([O-])c1", "note": "[Oxiniacic acid (nicotinic acid n-oxide)]", "cell-surface Lgr5 expression": "0.989 (inactive)"}, {"smiles": "Cc1ccc(S(=O)(=O)NCl)cc1", "note": "[Chloramine-T hydrate]", "cell-surface Lgr5 expression": "0.672 (inactive)"}, {"smiles": "CCC(=O)Oc1ccc(/C(CC)=C(\\CC)c2ccc(OC(=O)CC)cc2)cc1", "note": "[Diethylstilbestrol dipropionate]", "cell-surface Lgr5 expression": "0.886 (inactive)"}, {"smiles": "O=P(O)(O)OC1C(OP(=O)(O)O)C(OP(=O)(O)O)C(OP(=O)(O)O)C(OP(=O)(O)O)C1OP(=O)(O)O", "note": "(stereo not drawn) [Phytic acid, dodecasodium salt hydrate]", "cell-surface Lgr5 expression": "0.522 (inactive)"}, {"smiles": "Br.N", "note": "[Ammonium bromide]", "cell-surface Lgr5 expression": "1.09 (inactive)"}, {"smiles": "CC1CCC(NC(=O)N(CCCl)N=O)CC1", "note": "(stereo not drawn) [Semustine]", "cell-surface Lgr5 expression": "1.06 (inactive)"}, {"smiles": "C[C@@H]1C/C=C/C=C/C=C/C=C/[C@H](O[C@@H]2O[C@H](C)[C@@H](O)[C@H](N)[C@@H]2O)C[C@@H]2O[C@](O)(C[C@@H](O)C[C@H]3O[C@@H]3/C=C/C(=O)O1)C[C@H](O)[C@H]2C(=O)O", "note": "[Natamycin (Pimaricin)]", "cell-surface Lgr5 expression": "0.845 (inactive)"}, {"smiles": "O=S(=O)([O-])[O-].O=S(=O)([O-])[O-].[Al+3].[Na+]", "note": "[Aluminum sodium sulfate]", "cell-surface Lgr5 expression": "0.71 (inactive)"}]}]}
